HDAC3 inhib: blocks human histone deacetylase 3; O15379; recombinant HDAC3, fluorogenic peptide/trypsin coupled, fluorescence; inhibition, % at 8.3 µM; actives 0.15% (n = 320,000); AID 2718; in the data active means inhibition above about 26%, passing the limit was not always enough
Target sequence (O15379 whole entry, looked up): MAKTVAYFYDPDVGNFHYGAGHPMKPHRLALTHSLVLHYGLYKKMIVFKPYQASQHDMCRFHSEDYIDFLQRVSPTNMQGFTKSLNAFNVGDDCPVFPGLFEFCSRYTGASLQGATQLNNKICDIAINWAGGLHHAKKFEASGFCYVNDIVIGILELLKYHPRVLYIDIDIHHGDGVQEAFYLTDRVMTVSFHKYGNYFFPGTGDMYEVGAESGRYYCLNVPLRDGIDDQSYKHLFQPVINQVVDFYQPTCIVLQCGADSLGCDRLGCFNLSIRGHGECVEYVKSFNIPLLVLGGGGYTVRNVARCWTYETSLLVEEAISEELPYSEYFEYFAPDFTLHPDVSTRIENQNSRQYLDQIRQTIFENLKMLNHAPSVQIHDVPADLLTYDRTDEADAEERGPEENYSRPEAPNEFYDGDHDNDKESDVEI
APOBEC3A inh: inhibitors of human APOBEC3A DNA deaminase | recombinant A3A, FAM/TAMRA ssDNA deamination fluorescence | inhibition, % at 20 µM | actives 0.41% (n = 330,000);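 active means at least 40% inhibition at 20 µM here, with at most 30% in a related deaminase screen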
Target sequence (P31941 whole entry, looked up): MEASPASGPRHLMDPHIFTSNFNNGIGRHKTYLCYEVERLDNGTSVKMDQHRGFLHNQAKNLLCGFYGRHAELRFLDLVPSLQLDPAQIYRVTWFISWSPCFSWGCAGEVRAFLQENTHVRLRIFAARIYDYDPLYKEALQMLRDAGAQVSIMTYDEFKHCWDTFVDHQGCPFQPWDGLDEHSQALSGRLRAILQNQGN
LANA-H2B inh: blocks KSHV LANA binding to histone H2A/H2B; Q9QR71; cell-free LANA-H2A/H2B peptide, fluorescence polarization; inhibition, % (concentration not given with the values); actives 0.6% (n = 320,000); AID 2629; in the data active means inhibition mostly above about 10%, no sharp cut-off; inactive means mostly below about 6.7%
A3G deaminase: inhibitors of human APOBEC3G DNA deaminase; Q9HC16; actives 0.28% (n = 330,000); inhibition, % at 20 µM; AID 493012; recombinant A3G, ssDNA deamination FAM/TAMRA fluorescence;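 active means inhibition of at least 40% at 20 µM, with no more than 30% in the related APOBEC3A deaminase screen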
APOBEC3A confirm: confirmation of human APOBEC3A DNA deaminase inhibitors. shares compounds with APOBEC3A inh. recombinant A3A, ssDNA deaminase UDG fluorescence assay. inhibition, % at 20 µM. actives 63% (n = 1,400);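 active means inhibition reaching a set limit, 80% of the first screen's cutoff, at 20 µM in any replicate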
UDG A3A counter: counter-screen for APOBEC3A inhibitors: UDG; shares compounds with APOBEC3A inh; UDG counterscreen, FAM/TAMRA uracil oligo fluorescence; inhibition, % at 20 µM; 1,000 tested, under 10 active; call rule not given here
Each line names hits and unclear results; the compound was inactive in the other large screens (follow-up assays come after a bar, where shown). Compounds with a hit are over-represented: about 1.4% of the library has one in this group of screens.

O=C(C1COc2ccccc2O1)N1CCc2ccccc21 (stereo not given)	APOBEC3A inh 43 | APOBEC3A confirm 36 | UDG A3A counter inactive
C=CCC[C@H](Cc1ccc(F)cc1)C(=O)OC[C@@H](Cc1c[nH]c2ccccc12)NC(=O)[C@H](CC=C)CC(=O)NCCO	HDAC3 inhib inconclusive
CC(C)[C@@H](COc1ccccc1)N1CCN(Cc2ccccc2)CCC1=O	none
N#C/C(=C/c1ccccc1OCc1ccc(F)cc1)c1ccc(C(=O)O)cc1	APOBEC3A inh 67 | APOBEC3A confirm inactive
Oc1[nH]c2ccccc2c1N=Nc1nc(Nc2ccccc2)nc(N2CCOCC2)n1	APOBEC3A inh 44 | APOBEC3A confirm inactive
CC[C@]12c3[nH]c4cc(-c5ccco5)ccc4c3CCN1C(=O)[C@@H](CC(=O)NCCN1CCOCC1)C[C@@H]2C(=O)N1CCN(C(=O)C2CC2)CC1	none (no result: HDAC3 inhib, LANA-H2B inh)
Cc1ccc(/C=N/Nc2nc(N3CCOCC3)nc(N3CCOCC3)n2)o1	APOBEC3A inh 53 | APOBEC3A confirm 33 | UDG A3A counter inactive
Cc1nc(SCCOc2ccc(F)cc2)c2ccccc2n1	APOBEC3A inh 51 | APOBEC3A confirm 76 | UDG A3A counter inactive
O=C(Cn1nc(Cc2cccnc2)c2ccccc2c1=O)Nc1cc(F)ccc1F	none
O=C(C[C@@H]1C/C=C/CC[C@@H](Cc2ccc(F)cc2)C(=O)O[C@H](c2ccccc2)CNC1=O)NCCO	none
COc1ccc2nc(Nc3nc4cc5c(cc4s3)OCO5)sc2c1	APOBEC3A inh 46 | APOBEC3A confirm 39 | UDG A3A counter inactive
CC(=O)c1ccc[n+](CC(=O)NC(C)c2ccccc2)c1 (stereo not given)	APOBEC3A inh 62 | APOBEC3A confirm 64 | UDG A3A counter inactive
Cc1cccc(C)c1NC(=O)CSc1nnc(NC(=O)c2ccccc2C(=O)O)s1	APOBEC3A inh 64 | APOBEC3A confirm inactive
O=C(CSc1nnc(NC(=O)c2ccccc2C(=O)O)s1)Nc1ccccc1Cl	APOBEC3A inh 60 | APOBEC3A confirm 46 | UDG A3A counter inactive
CCN1C(=NCCN2CCOCC2)N[C@@H](c2ccccc2)C(C(=O)OC)=C1C	APOBEC3A inh 49 | APOBEC3A confirm 52 | UDG A3A counter inactive
Cc1ccc2c(c1)S/C(=C/c1ccc[n+](C)c1)N2CCO	APOBEC3A inh 70 | APOBEC3A confirm 84 | UDG A3A counter inactive
Cc1ccc(F)cc1NC(=O)CCc1c(C)[nH]c(=O)c(C#N)c1C	none
COc1ccc(-c2csc(N(CCCN(C)C)C(=O)c3ccccc3F)n2)cc1	APOBEC3A inh 48 | APOBEC3A confirm inactive | UDG A3A counter inactive
CCN(CC)CCCN=C1N[C@@H](c2cccc(F)c2)C(C(=O)OC)=C(C)N1Cc1ccccc1	APOBEC3A inh 46 | APOBEC3A confirm 82 | UDG A3A counter inactive
N/C(=N\OC(=O)Cc1ccc([N+](=O)[O-])cc1)c1ccc([N+](=O)[O-])cc1	APOBEC3A inh 53 | APOBEC3A confirm inactive | UDG A3A counter inactive
CC(C)(C)[C@@H]1COC(=O)[C@@H](Cc2ccc(F)cc2)C/C=C\C[C@H](CC(=O)N(CCO)Cc2ccccc2)C(=O)N1	none
CCOC(=O)c1c(NC(=O)OC)sc2c1CCC2	APOBEC3A inh 54 | APOBEC3A confirm inactive | UDG A3A counter inactive
CCC(=O)Nc1ccc(-c2nnc(SCC(=O)Nc3nccs3)n2C)cc1	APOBEC3A inh 53 | APOBEC3A confirm inactive
Cc1cccc(OCCOC(=O)c2c(-c3ccccc3)noc2C)c1	none
Cc1cc(Br)ccc1SCC(=O)OCC(=O)NCc1ccco1	APOBEC3A inh 59 | APOBEC3A confirm 43
CCCC1(C(=O)OC)NC(c2ccc(OC)cc2OC)C2C(=O)N(c3cccc(C(C)=O)c3)C(=O)C21 (stereo not given)	none
COc1ccc(CNCCC2(O)CC(C)N(C)CC2C)cc1OC (stereo not given)	none
CC(C)[C@H]1COCCS(=O)(=O)N1Cc1ccccc1-c1cccc(Cl)c1	none (no result: HDAC3 inhib, LANA-H2B inh)
CN1CCN(c2ccc(Cl)cc2NC(=O)CC2OC(=O)c3ccccc32)CC1 (stereo not given)	APOBEC3A inh 96 | APOBEC3A confirm 69 | UDG A3A counter inactive
CCOC(=O)c1ccc2c(c1)n(CC)c(C)[n+]2CC	APOBEC3A inh 73 | APOBEC3A confirm 69 | UDG A3A counter inactive
CCOc1ccc(S(=O)(=O)N2CCN(C(=O)c3cc4ccccc4o3)CC2)cc1	none
COc1cccc(CN(CC(=O)NCc2ccc(F)cc2)C(=O)c2ccco2)c1	APOBEC3A inh 45 | APOBEC3A confirm inactive | UDG A3A counter inactive
COC(=O)C1=C(C)N(Cc2ccccc2)C(=NCc2ccccc2)N[C@H]1c1cccc(F)c1	none
CCN(CC(=O)Nc1c(F)cccc1F)C(=O)c1ccc(C(F)(F)F)cc1	none
O=C1Nc2ccccc2/C1=N/c1sc2c(c1C(=O)NCCc1ccccc1)CCCC2	APOBEC3A inh 44 | APOBEC3A confirm inactive | UDG A3A counter inactive
COC(=O)C1=C(O)/C(=C\c2ccc(OCC(=O)Nc3ccc(OC)cc3)cc2)N=C1C	none
COC(=O)CCC(=O)OC1(C)C(=O)C2=COC(c3ccc(OC)cc3)=CC2=C(Br)C1=O (stereo not given)	APOBEC3A inh 46 | APOBEC3A confirm inactive
COc1ccc(-c2ccc3c(c2)S(=O)(=O)c2cccc(C(=O)N4CCN(C5CCCCC5)CC4)c2C3=O)cc1OC	none
O=C1CCC(=O)N1c1ccc(-c2nc3sc4c(c3c(=O)o2)CCC4)cc1	none
CCn1c(/C=C/N(C(C)=O)c2ccccc2)[n+](CC)c2ccc(Cl)cc21	APOBEC3A inh 63 | APOBEC3A confirm 64 | UDG A3A counter inactive
O=C(COc1cc(Cl)ccc1Cl)N1CCNC1=O	none (no result: HDAC3 inhib, LANA-H2B inh)
CCn1c(CCl)nc2cc(S(=O)(=O)N3CCOCC3)ccc21	none
Cc1noc(C)c1S(=O)(=O)Nc1ccc2c(c1)C(=O)N([C@H](C)CO)C[C@H](C)[C@@H](CN(C)C(=O)NC1CCCCC1)O2	none
O=C(Nc1cc2c(cc1Br)OCCCO2)c1ccccc1	APOBEC3A inh 55 | APOBEC3A confirm inactive
Cc1[nH]c(=O)c(C#N)c(C)c1CCC(=O)Nc1cc(S(C)(=O)=O)ccc1Cl	APOBEC3A inh 73 | APOBEC3A confirm 42 | UDG A3A counter inactive
O=C(CNC(=O)c1n[nH]c2ccccc12)Nc1ccc(F)c(F)c1F	none
CN1/C(=C\C=C(/C#N)C(=O)Nc2ccc(Cl)cc2)C(C)(C)c2ccccc21	none
CC(=O)NCC1CCCN(C(=O)c2ccc(OC3CCN(Cc4ccccn4)CC3)cc2)C1 (stereo not given)	none (no result: HDAC3 inhib, LANA-H2B inh)
CC(C)C(CO)N1CCN(Cc2ccccc2)CCC1=O (stereo not given)	APOBEC3A inh 61 | APOBEC3A confirm 51 | UDG A3A counter inactive
COc1ccccc1NCCC(=O)OCC(=O)NCc1ccco1	APOBEC3A inh 44 | APOBEC3A confirm 24 | UDG A3A counter inactive
CCNc1ccc(Br)cc(C(=O)/C=C/c2ccc3c(c2)OCO3)c1=O	APOBEC3A inh 46 | APOBEC3A confirm 19 | UDG A3A counter inactive
Cc1[nH]c2ccccc2c1/C=N/Nc1nc(Nc2ccccc2)nc(N2CCOCC2)n1	none
COC(=O)C1=C(C)N(CC2CC2)C(=NCc2cccc(Cl)c2)N[C@H]1c1ccccc1	APOBEC3A inh 59 | APOBEC3A confirm 44
CCc1ccc(NC(=O)c2ccc(-n3cncn3)c([N+](=O)[O-])c2)cc1	APOBEC3A inh 41 | APOBEC3A confirm inactive
